High-throughput results from PubChem.
Sampled rows, rich in hits. Any-hit rate of the full collection: about 7.2%.
MARV entry inh = qHTS for inhibitors of binding or entry into cells for Marburg Virus; Potency, µM (titrated, usually from 37.8 µM), for inactives: top-dose activity change, negative = inhibition, actives largely listed as inhibitors; Marburg virus pseudotyped entry inhibition, cell reporter; hit rate 1.8% among 300,000; AID 540276, 2011; calls by dose curve; tested in HEK293 cells
Lassa entry inh = qHTS for Inhibitors of binding or entry into cells for Lassa Virus; Lassa virus pseudotype entry inhibition, cell reporter; Potency, µM (series often up to 37.9 µM), for inactives: at the highest dose activity change, negative = inhibition, actives largely listed as inhibitors; hit rate 1.2% among 300,000; calls by dose curve; tested in HEK293 cells; also: nearly all actives have a fitted effect of over 50% in size
FMDV antiviral = High Throughput Screening for Foot and Mouth Disease Virus Antivirals; Potency, µM (series often up to 57.9 µM), for the others: top-dose activity change, negative = inhibition, hits mostly inhibitors; AID 1159524, 2015; FMDV antiviral cell-based qHTS; hit rate 1.2% among 410,000; calls by dose curve; tested in HEK293T cells; also: read-out not given here; nearly all actives have a fitted effect of over 45% in size
Sm TGR block = qHTS Assay for the Inhibitors of Schistosoma Mansoni Peroxiredoxins; AID 485364, 2010; Potency, µM (doses to about 114 µM), inactives show top-dose activity change, negative = inhibition, hits mostly inhibitors; hit rate 3% among 360,000; Schistosoma mansoni thioredoxin glutathione reductase (TGR), Q962Y6; purified TGR, DTNB reduction, TNB absorbance 405 nm; also: nearly all actives have a fitted effect of over 60% in size
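TGR 20 nM + NADPH 100 uM (dispensed conc.), cpd preinc 15 min RT; start with NADPH (500 uM addition) then DTNB (15 mM addition). Kinetic TNB absorbance, 405 nm filter. Four-parameter Hill fit across titration.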
HCV inh = qHTS Assay for Inhibitors of Hepatitis C Virus (HCV); Huh7.5.1 HCVcc-Cre infection, luciferase reporter, 44 h; Potency, µM (series often up to 41.8 µM), for the others: at the top dose activity change, negative = inhibition, most hits filed as inhibitors; hit rate 3.4% among 340,000; AID 651820, 2012
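Compounds are dispensed onto cells plated 4 h earlier at 1,000 per well, with HCVcc-Cre virus (about 0.5 moi) added next. Following 44 h of culture, luminescent signal is measured for 15 sec after 15 min with substrate at room temperature.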
RE007 growth inh = qHTS Assay for Inhibitors of the HIV-1 protein Vpr. AID 651644, 2012. hit rate 0.21% among 360,000. S. pombe RE007 Vpr strain, BacTiter-Glo ATP luminescence, 24 h. Potency, µM (doses to about 92.2 µM), for inactives: at the top dose activity change, negative = less growth, usual class: inhibitors; active = well fitted falling curve with a large enough effect; inconclusive = small, poorly fitted or top-dose-only effect; inactive = no such curve, though single readings can be large or run the other way; also: nearly all actives have a fitted effect of over 50% in size
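Fission yeast strain RE007, carrying one chromosomally integrated HIV-1 vpr copy, was seeded at OD 0.01 in PMG+AL medium with 23 nL pinned compound. After 24 h at 30 °C and 99% humidity, viability was read by BacTiter-Glo luminescence.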
Starred values were filed as active, the others as inactive; ? = inconclusive; nt = no result given; [ ] = another dose, or the depositor's remark. Unless noted, calls follow the shape of the dose curve; as a rule, active = well fitted curve in the direction sought with a large enough effect; inconclusive = small, poorly fitted or top-dose-only effect, or another doubt; inactive = no such curve, though single readings can be large; an effect the other way counts as inactive or inconclusive. % is scaled to controls: 0 for no effect and ±100 for the full control effect; potency is read from the fitted curve at half-maximal effect.

SMILES | MARV entry inh | Lassa entry inh | FMDV antiviral | Sm TGR block | HCV inh | RE007 growth inh
COc1ccccc1/C=C/c1nc(S(=O)(=O)c2ccccc2)c(NCCN(C)C)o1 | nt | nt | -4% | 22µM* | -1% | -8%
CCOC(=O)c1[nH]c2ccccc2c1NC(=O)c1ccc(OC)c(OC)c1 | -3%[46.1 µM] | 7%[46.1 µM] | -10% | -10% | nt | nt
O=C(Nc1ccc(F)cc1)c1cccc(N2C(=O)C3C4CCC(C4)C3C2=O)c1 (configuration not stated) | -11% | -14% | -20% | -2% | 5% | 14%
CCN(CC)CCn1c(=N)n(CC(=O)c2ccc(Br)s2)c2ccccc21 | 7.1µM* | ? | -25% | -4% | -88% | -22%
O=C(Nc1ccc2nc(-c3ccccc3)oc2c1)c1ccco1 | -31%[46.1 µM] | 12% | -20% | 1% | 10µM* | 12%
c1ccc(C2Nc3ccccc3-c3nc4ccccc4n32)cc1 (configuration not stated) | ? | ? | 14% | -3% | -27% | -13%
CC[C@]12c3[nH]c4ccc(Cl)cc4c3CCN1C(=O)[C@@H](CC(=O)NCCC1=CCCCC1)C[C@@H]2C(=O)N1CCN(C(=O)c2ccco2)CC1 | -7% | nt | ? | nt | 32µM* | 1%
COC(=O)c1ccc(CN2C(=O)[C@]3(O[C@H](C)CC4=CCCC43)c3c(Br)cccc32)cc1 (some centres not stated) | 5%[14.2 µM] | nt | nt | nt | nt | nt
CNC(=O)c1cc(C(=O)c2ccc(Cl)cc2)c[nH]1 | 21%[46.1 µM] | 11%[46.1 µM] | 15% | -29% | 15% | 2%
O=C(COc1ccc(Cl)cc1Cl)NC(=S)Nc1ccc(CN2CCOCC2)cc1 | -14% | 0% | 28µM* | -30% | 10% | -27%
CCCc1ccc(-c2cc(C(=O)N/N=C/c3ccc([N+](=O)[O-])o3)c3ccccc3n2)cc1 | 7.1µM* | 5.6µM* | ? | -11% | 10µM* | -11%
CCCCCn1c(=O)[nH]c2cc(C(=O)NCCCN3CCCCC3)ccc2c1=O | ? | -25% | -13% | -1% | 10µM* | -8%
COC(=O)c1ccc(NC(=O)CC2C(=O)N(c3ccccc3)C(=O)N2Cc2ccc(F)cc2)cc1 (configuration not stated) | nt | 0%[46.1 µM] | -10% | -13% | nt | nt
COc1ccccc1NC(=O)c1ccc(NC(=O)COC(=O)C2(C)CC2(Cl)Cl)cc1 (configuration not stated) | -32% | -18% | 35µM* | 6% | -10% | -9%
COc1ccc(OCc2cccc(C(=O)Nc3cc(C)on3)c2)cc1 | 5.8µM* | ? | -67% | -3% | ? | -5%
Cc1cccc(C(=O)Nc2ccc(C(=O)OCc3cc(=O)n4nc(C5CC5)sc4n3)cc2)c1 | nt | 3.2µM* | 14µM* | -1% | nt | nt
Cc1cccc(COc2ccc(/C(O)=C3\C(=O)C(=O)N(CCN(C)C)[C@H]3c3ccncc3)cc2)c1 | 8% | nt | nt | nt | nt | nt
COc1cc(Nc2c3c(nc4ccccc24)CCC3)cc(OC)c1OC | ? | -21% | -15% | 2% | ? | 10%
COc1ccc(-c2cc(C3CCN(c4ccc(C(C)=O)cc4[N+](=O)[O-])CC3)[nH]n2)cc1 | ? | ? | 18µM* | 12% | 11µM* | 2%
CCc1ccc(NC(=S)Nc2cccc3cnccc23)cc1 | ? | ? | -9% | ? | 10µM* | ?
Cc1ccc(S(=O)(=O)c2c(N)n(/N=C/c3ccco3)c3nc4ccccc4nc23)cc1 | ? | ? | -5% | -21% | ? | 9%
COC1=C[C@@H](C(=O)N[C@H]2CCCC[C@H]2NC(C)=O)[C@@H](C)[C@H](c2ccccc2)CC1=O | ? | 7%[14.3 µM] | nt | nt | nt | nt
CC1=NOC2(C1)N(C)c1ccccc1C2(C)C (configuration not stated) | 1% | 6% | 0% | -9% | 7% | 7%
COc1cccc(Cn2c(Oc3ccccc3)nc3c2c(=O)n(C)c(=O)n3C)c1 | -1% | ? | ? | -24% | ? | 9%
Cc1ccc(NC(=O)CCCCCN2C(=O)[C@@H]3Cc4ccccc4CN3C2=O)c(Cl)c1 | nt | nt | ? | -2% | 13µM* | 13%
CN(c1ccccc1)S(=O)(=O)c1cccc(NC(=O)COc2cccc([N+](=O)[O-])c2)c1 | -25% | -20% | ? | -2% | ? | -7%
C=CCn1c(SCC(=O)c2cccs2)nc2sc(CC)cc2c1=O | ? | ? | 20µM* | -27%[11.4 µM] | 3.2µM* | -8%[3.69 µM]
CC1CCN(Cc2c(C(=O)N/N=C/c3ccccc3O)nnn2-c2nonc2N)CC1 | 3.2µM* | ? | 10% | 4% | 3.5µM* | -8%
